Screens as filed in PubChem BioAssay.
CHO-K1 Ca PAM: counter-screen for M1 PAMs: effect in parental CHO-K1 cells; 360,000 compounds, 0.02% hits; activation, % at 3 µM; ATP EC20, Fluo-8 calcium fluorescence; 0% at ATP EC20, 100% at ATP max;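 active = activation above the run cutoff, the mean activation of all test compounds plus 3 SD, cut at about 40% in these data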;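 also: peak over basal fluorescence ratio in a 140 s read after ATP addition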
CHO-K1 Ca antag: counter-screen for M1 antagonists: effect in parental CHO-K1 cells. ATP-induced calcium, Fluo-8 fluorescence. 360,000 compounds, 0.6% hits. inhibition, % at 3 µM. AID 602250;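 active = inhibition above a per-plate cutoff, the plate's mean sample inhibition plus 3 SD, cut at about 24% in these data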;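 also: 0% = DMSO plus EC80 ATP and 100% = DMSO alone without ATP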
M1 PAM: positive allosteric modulators of human M1 muscarinic receptor; P11229; CHO-K1 hM1, Fluo-8 calcium fluorescence, ACh EC20; 0% = ACh EC20, 100% = maximal ACh; activation, % at 3 µM; 360,000 compounds, 0.088% hits; AID 588819; in the data active = activation above about 19%, passing the limit was not always enough
Target sequence (P11229 whole entry, looked up): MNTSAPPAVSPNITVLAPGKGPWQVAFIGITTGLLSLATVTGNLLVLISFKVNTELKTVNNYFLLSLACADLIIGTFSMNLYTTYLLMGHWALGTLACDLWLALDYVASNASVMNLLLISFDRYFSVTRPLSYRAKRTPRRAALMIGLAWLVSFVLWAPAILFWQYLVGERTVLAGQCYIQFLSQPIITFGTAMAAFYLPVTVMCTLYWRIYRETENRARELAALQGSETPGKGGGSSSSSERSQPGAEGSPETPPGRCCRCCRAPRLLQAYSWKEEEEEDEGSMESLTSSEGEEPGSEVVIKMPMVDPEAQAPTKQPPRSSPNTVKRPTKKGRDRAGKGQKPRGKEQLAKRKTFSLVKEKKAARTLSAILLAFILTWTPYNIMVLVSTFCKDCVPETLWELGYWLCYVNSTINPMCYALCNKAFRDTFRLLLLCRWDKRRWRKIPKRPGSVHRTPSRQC
CHRM1 agonist: activates human CHRM1 receptor | P11229 | CHO-K1 hM1, Fluo-8 calcium fluorescence, agonist mode; 0% DMSO, 100% acetylcholine EC100 | activation, % at 3 µM | 360,000 compounds, 0.33% hits;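 active = activation above the run's mean compound activation plus 3 SD, cut at about 16% in these data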;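 also: peak over basal fluorescence ratio within a 140 s kinetic read after compound addition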
M1 ag parental: M1 agonist counterscreen hit in parental CHO-K1 cells; activation, % at 3 µM; AID 602248; Fluo-8 calcium fluorescence; scaled to maximal ATP response, vehicle zero; 360,000 compounds, 0.48% hits; in the data active = activation above about 15%;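 also: untransfected CHO-K1 host cells lacking M1 receptor as counterscreen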
M1 antag: antagonists of human M1 muscarinic receptor; P11229; CHO-K1 hM1, Fluo-8 calcium fluorescence, ACh EC80 antagonist; inhibition, % at 3 µM; 360,000 compounds, 1.3% hits; AID 588852;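 active = percent inhibition above its own plate's cutoff, namely the mean of that plate's compound wells plus 3 SD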;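 also: peak over basal fluorescence ratio during 140 s after agonist addition; 0% = ACh EC80 plus DMSO and 100% = DMSO alone without agonist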
Numbers without * were called inactive; / = no result shown. Shown are actives, neighbours in structure and some others; about 2.3% of the full set was active somewhere.

SMILES	CHO-K1 Ca PAM	CHO-K1 Ca antag	M1 PAM	CHRM1 agonist	M1 ag parental	M1 antag
CC1CN(C(=O)COC(=O)/C=C/c2ccc(C(F)(F)F)cc2)CC(C)O1 (stereo not drawn)	23	-5	6	-2	3	-9
Cc1cc(NC(=O)COC(=O)c2cc(S(=O)(=O)N(C)C)ccc2Cl)no1	24	-21	7	-3	2	-8
O=C(Nc1ccc(C(=O)O)cc1)/C(=C\c1ccc([N+](=O)[O-])cc1)NC(=O)c1ccc(Br)cc1	-18	28*	-9	-3	-1	6
Cn1c2ccccc2c2n[nH]c(=S)nc21	12	7	8	-4	15*	-7
CC(Cc1ccccc1)NC(=O)CCNNC(=O)c1ccncc1 (stereo not drawn)	-11	0	-8	-3	0	10
C/C(=N\OC(=O)c1c(-c2ccccc2Cl)noc1C)c1nccs1	10	-9	-18	-4	0	34
CC(C)c1cc(-c2cc(C(=O)NCc3ccccc3)on2)nc(NCC2CC2)n1	-13	14	6	29*	9	34*
Cc1ccccc1-n1nnnc1SCC(=O)Nc1ccc(N2CCN(C)CC2)cc1	-9	-9	-17	-14	0	7
c1ccc(-c2c[n+]3c(n2-c2ccccc2)SCC3)cc1	17	-6	0	-9	0	-4
O=C(CSc1ncccn1)c1ccccc1Br	-6	27*	7	0	0	-1
Cc1ccc(C(=O)Nc2ccccc2N2CCN(C(=O)C(C)C)CC2)cc1C	-27	29*	-1	-1	1	11
CNC(=O)COC(=O)c1ccccc1Oc1ccccc1	-7	29*	-2	-3	0	5
C[C@@H]1CN([C@H](C)CO)C(=O)CCCn2nncc2CO[C@H]1CN(C)Cc1ccc(Oc2ccccc2)cc1	15	-6	-32	-11	1	54*
COc1ccc(NC(=O)CSc2nccn2Cc2ccco2)cc1OC	9	-16	5	2	4	-3
COc1cccc(CCN2CCC(CNS(=O)(=O)c3cc(-c4cc(C)no4)ccc3C)CC2)c1	-13	-1	-20	0	6	26
N#C/C(=C\c1coc2ccc(O)cc2c1=O)C(=O)Nc1nc2ccccc2s1	-19	40*	-13	62*	58*	21
O=C(Nc1ccnn1C1CCN(CCCC2CCCC2)CC1)c1ccccc1Cl	-2	-4	-17	-4	5	40*
COc1cccc2c1OC1(C)CC2NC(=O)N1c1cccc(C(=O)Nc2ccc3c(c2)OCCO3)c1 (stereo not drawn)	1	14	-13	-1	3	28*
CC(=O)Oc1ccc(Cl)cc1CN(C(C)=O)C1CCCCC1	13	-15	-2	-6	0	-5
O=C1c2ccccc2S(=O)(=O)N1Cc1cccc(S(=O)(=O)N2CCOCC2)c1	1	-4	-1	-2	3	5
COC(=O)c1ccc2nc(NC(=O)COC(=O)CSc3nc(C)cc(C)n3)sc2c1	8	14	1	-4	15*	2
Nc1nonc1-n1nnc(C(=O)N/N=C/c2ccc(F)cc2)c1-c1cccs1	6	-12	4	19*	7	-1
CCOC(=O)CN(Cc1sccc1C)C(=O)Nc1ccc(OC)cc1OC	-14	25*	-8	-4	0	4
COC(=O)[C@@]1(Sc2ccc(C)cc2)CC(=O)N[C@@H]1c1ccc(Br)cc1	6	-18	/	/	2	/
Cc1ccc(F)cc1NC(=O)COC(=O)COc1ccc(C#N)cc1	-2	1	9	0	0	-14
SMILES	CHO-K1 Ca PAM	CHO-K1 Ca antag	M1 PAM	CHRM1 agonist	M1 ag parental	M1 antag
O=C(C1COc2ccccc2O1)N1CCN(c2ccccc2)CC1 (stereo not drawn)	5	53*	-1	0	1	-17
Cc1cnc(C(=O)OCC(=O)N2c3ccccc3NC(=O)C2(C)C)cn1	10	-11	7	-3	0	-10
CC(C)C(C(=O)Nc1ccncc1)c1ccc(Cl)cc1 (stereo not drawn)	8	3	4	9	17*	-1
O=C(CSc1c2c(nc3ccc(Cl)cc13)CCCC2)NCCCN1CCOCC1	-14	15	-26	-9	0	98*
CCCCOC(=O)Nc1ccc(C(=O)OCCC)cc1	-6	24*	-7	-6	0	6
COC(=O)c1ccc(CN2CCC(Oc3ccc(C(=O)N4CCCCC4)cc3)CC2)cc1	22	-9	-22	-4	4	97*
O=C1CN(C(=O)COC(=O)c2cc(Cl)ccc2[N+](=O)[O-])c2ccccc2N1	-2	-6	0	0	1	-3
COc1ccc(CN2CCN(C(=O)CCC(=O)Nc3nnc(CC(C)C)s3)CC2)cc1F	-16	3	-17	-2	7	25
CCOC(=O)c1c(NC(=O)CSc2n[nH]c(-c3ccco3)n2)sc(C)c1C	-7	24*	2	-3	0	4
CNC(=O)c1ccc(NC(=O)C2CCN(S(=O)(=O)c3cccc(C(F)(F)F)c3)CC2)cc1	-19	13	-13	-3	0	30*
O=C1NC(=S)NC1(c1ccccc1)c1ccccc1	-8	-3	-29	-9	0	47*
Cc1ccc(Cc2c(-c3ccc(F)cc3)nc3cc(C)ccn23)cc1	-13	4	-12	-7	0	15
O=C(OCc1ccccc1)N1CCC2CC1c1cc(N3CCCCC3)ccc12 (stereo not drawn)	13	-11	-28	-11	0	34*
COc1ccc(C(CNC(=O)c2cc3c(s2)CCC(C)C3)N2CCCC2)cc1 (stereo not drawn)	22	-11	-5	-8	1	-1
O=S(=O)(c1ccc(F)cc1)c1nc(-c2ccco2)oc1NCCCn1ccnc1	11	0	-4	-2	0	11
CC1=C(C(=O)Nc2cccc(C(=O)NC3CCCCC3C)c2)SCCO1 (stereo not drawn)	-10	-3	-1	-1	3	4
CCn1c(NCc2ccco2)nc2ccccc21	11	-6	7	-7	2	-9
Cc1ccc(OCCCCN2CCC(C)CC2)cc1	11	-12	-7	-10	0	4
